Bioassay records (PubChem BioAssay)
Compounds with a hit are over-represented: about 2% of the library has one in this group of screens.
EP2 modulator – EP2 receptor (human) modulation. P43116. EP2-expressing cells, cAMP HTRF FRET, PGE2 co-stimulation. induction, % at 25 µM. actives 0.83% (n = 260,000);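 active = compounds whose cAMP rise, as percent of the full-agonist control response, exceeds 60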;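 note: rat C6 glioma line stably carrying human EP2 under a CMV promoter; the protocol text gives 20 µM as final concentration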
CHT block – human CHT choline transport inhibition; AID 488975; CHT-expressing cells, membrane potential dye, choline response; hits give low values; actives 0.86% (n = 310,000); B-score at 10 µM;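 active = B-score over 3 SD under the library average, and starting fluorescence ratio not unusually high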;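 note: choline stimulus applied at its EC90 after an EC20 pre-addition; B-score computed on integrated fluorescence ratio after choline addition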
Target sequence (Q9GZV3 whole entry, looked up): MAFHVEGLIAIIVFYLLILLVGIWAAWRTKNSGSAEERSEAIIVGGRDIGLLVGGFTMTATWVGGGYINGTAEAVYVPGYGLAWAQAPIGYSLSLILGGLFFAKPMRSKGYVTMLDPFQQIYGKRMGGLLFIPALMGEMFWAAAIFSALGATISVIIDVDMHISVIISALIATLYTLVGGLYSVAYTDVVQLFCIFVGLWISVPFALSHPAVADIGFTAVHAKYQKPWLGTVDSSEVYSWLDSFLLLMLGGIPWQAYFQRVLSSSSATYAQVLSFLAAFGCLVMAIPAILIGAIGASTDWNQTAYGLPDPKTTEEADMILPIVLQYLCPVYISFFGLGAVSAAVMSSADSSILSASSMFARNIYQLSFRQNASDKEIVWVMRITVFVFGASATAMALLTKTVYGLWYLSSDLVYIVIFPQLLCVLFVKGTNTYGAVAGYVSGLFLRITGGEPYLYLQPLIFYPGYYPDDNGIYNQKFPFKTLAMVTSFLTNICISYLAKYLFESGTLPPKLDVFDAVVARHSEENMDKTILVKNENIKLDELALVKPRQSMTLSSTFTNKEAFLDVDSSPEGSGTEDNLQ
CHT PAM – allosteric activators of human choline transporter CHT; Q9GZV3; CHT-expressing cells, membrane potential dye, choline EC20; hits give high values; LV-AA mutant CHT in HEK293 cells; B-score at 10 µM; actives 0.49% (n = 310,000); AID 488977;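 active = initial fluorescence not abnormally high and integrated response B-score, plate-corrected, over 3 SD above library mean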
EP2 antag – EP2 receptor (human) inhibition; P43116; C6 glioma cells expressing human EP2, cAMP TR-FRET; cells stimulated with saturating PGE2; inhibition, % at 25 µM; actives 0.52% (n = 260,000); AID 1422;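 active = percent inhibition above 40 after rounding to a whole number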;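 note: rat C6 glioma host cells with rolipram phosphodiesterase inhibitor present; the protocol text gives 20 µM as final concentration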
CHT activ conf – confirmation of human choline transporter (CHT) activators; shares compounds with CHT PAM; CHT-expressing cells, membrane potential dye fluorescence (FDSS); % of choline EC20–EC90 response window; HEK293 expressing CHT LV-AA mutant; choline added at its EC20; activation, % at 10 µM; actives 91% (n = 2,500); AID 504833;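 active = primary screen active, with duplicate mean activation above negative control mean plus 3 SD, cut at about 11% in these data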
HEK293 MP dye – counter-screen for CHT activators: effect in parental HEK293 cells; ratio readout change at 10 µM, hits read low; shares compounds with CHT PAM; membrane potential dye fluorescence (FDSS); measured after EC20 choline addition; actives 62% (n = 2,500);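 active = duplicate-averaged ratio beyond 3 SD from buffer wells, up or down, though filed actives are nearly all decreases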
Hits are given with their value; 0 = inactive; - = no result shown.

SMILES	EP2 modulator	CHT block	CHT PAM	EP2 antag	CHT activ conf	HEK293 MP dye
Cc1cccn2cc(CNc3ccccc3)nc12	0	0	0	0	31.1	-26.5
COc1ccc(C(c2nnnn2CCc2ccc(OC)c(OC)c2)N2CCN(C)CC2)cc1 (stereo unspecified)	0	-	-	0	-	-
CCCn1c(SCC(=O)Nc2cccc(O)c2)nc2c1c(=O)n(C)c(=O)n2C	0	-	-	0	-	-
CCOC(=O)C[C@H]1c2ccccc2S(=O)(=O)N1Cc1cccc(C(F)(F)F)c1	-	0	0	0	16.5	0
COc1ccc(-c2nnc3ccc(SCC(N)=O)nn23)cc1OC	0	0	0	0	31.0	-30.6
Cc1ccn2cc(CSc3ccccc3)nc2c1	0	0	0	0	-	-
O=S(=O)(Nc1nc2ccccc2nc1N1CCc2ccccc2C1)c1ccc(Br)cc1	0	0	0	0	-	-
CC(Nc1nc(N2CCNCC2)nc2ccccc12)c1ccccc1 (stereo unspecified)	0	0	7.12	0	44.1	-51.6
O=C(NC1CCCCC1)C(c1ccco1)N(Cc1cccnc1)C(=O)C1COc2ccccc2O1 (stereo unspecified)	0	0	0	0	13	0
CCOC(=O)C1(CCOc2ccccc2)CCN(Cc2ccncc2)CC1	0	0	0	0	-	-
CCOc1ccc2c(c1)C(C)=CC(C)(C)N2S(=O)(=O)c1ccc(C)cc1	0	-	-	0	-	-
Cn1c(Cc2ccccc2)[n+](C)c2ccccc21	0	0	0	0	48.9	-41
CCC(CC)COC(=O)C(C#N)c1nc2ccccc2nc1N1CCN(CC)CC1 (stereo unspecified)	0	0	0	0	32	-37
CC(C)(C)c1nc2ccccc2c2nnc(SCC(=O)NC3CC3)n12	0	-	-	0	-	-
COc1ccc(N2CCOCC2)c(NC(=O)c2ccc(Br)o2)c1	-	0	0	-	-	-
COc1ccc(C(CCNC(C)c2ccccc2)c2ccc(F)cc2)cc1 (stereo unspecified)	0	0	0	0	43.8	0
FC(F)Oc1ccc(-n2cc(-c3ccc(Cl)cc3)[n+]3c2CCCCC3)cc1	0	0	0	0	-	-
COc1cc2cc(CN(Cc3cccs3)C(=O)Nc3ccccc3F)c(=O)[nH]c2cc1OC	0	-	-	0	-	-
COCCNc1cc(C)nc2c(-c3ccc(F)cc3)c(C)nn12	0	-	-	0	-	-
O=C(Cn1c(=O)n(Cc2cccs2)c2ncccc21)NC1CCCC1	0	-	-	-	-	-
COc1cc(-c2nnc(SCC(=O)N(Cc3ccccc3)C(C)(C)C)o2)cc(OC)c1OC	0	0	7.9	0	0	0
Cc1oc(-c2cccc(Cl)c2)nc1CN1CCC(C(=O)NCc2ccco2)CC1	0	0	0	0	-	-
CN=c1scc(-c2ccc(Br)cc2)n1C	0	0	0	0	35.2	-43.8
CC[n+]1ccc(C)c2cc(P(=O)(c3ccccc3)c3ccccc3)ccc21	0	0	7.79	0	58.3	-42.4
COc1ccc2c(c1)c(C(=O)CN1CCOCC1)c(C)n2C	0	0	0	0	38.2	-37.3
SMILES	EP2 modulator	CHT block	CHT PAM	EP2 antag	CHT activ conf	HEK293 MP dye
CCc1ccc(-n2cc(-c3ccc(F)cc3)[n+]3c2SCCC3)cc1	0	0	13.8	0	81.8	0
COc1ccc(C(=O)Nc2nc(C)cc(C)n2)cc1[N+](=O)[O-]	0	0	0	0	18.5	-39
N#C/C(=C\c1ccc(Cl)cc1)c1nc(-c2ccco2)cs1	0	0	0	0	-	-
CCOc1ccc(NC(=O)COC(=O)C2CC(=O)N(c3ccc(Cl)cc3)C2)cc1 (stereo unspecified)	0	-	-	0	-	-
Cc1ccc([N+](=O)[O-])cc1-c1ccc(/C=N/NC(=O)CN2CCOCC2)o1	0	0	0	0	51	-51
COC(=O)c1cc2c(C)c(C)c3ccccn3c-2c1C(=O)OC	0	0	0	0	-	-
COc1cc(C)c2c(c1C=O)Oc1c(c(C)c(O)c3c1C(O)OC3=O)OC2=O (stereo unspecified)	0	0	0	0	-	-
CCn1nc(C)c(CCC(=O)N[C@H](Cn2nnc3ccccc32)C(C)C)c1C	0	-	-	0	-	-
COc1ccc(NC(=S)Nc2ccc3nc(C)c(C)nc3c2)cc1	0	0	0	0	-	-
COc1ccc(-c2cc(Cl)cc3c(=O)c4ccccc4n(C)c23)cc1F	-	0	7.3	-	26	0
CCOC(=O)C1(CCc2ccccc2)CCN(Cc2ccn[nH]2)CC1	0	0	0	0	-	-
COC(C(=O)Nc1ccc(S(=O)(=O)N2CCCC2)cc1)c1ccccc1 (stereo unspecified)	0	-	-	0	-	-
CC(=O)O[C@H]1C[C@@H](OC(C)=O)C(C)(C)C2C[C@@H](OC(C)=O)[C@@]3(C)C4=CC(=O)O[C@@H](c5ccoc5)[C@]4(C)CCC3[C@]21C (stereo partly specified)	0	-	-	0	-	-
CCOC(=O)CSc1ccc2nnc(-c3ccncc3)n2n1	0	0	0	0	12.1	-33.1
CCn1c(CN2CCC(O)(c3ccc4c(c3)OCO4)CC2)cnc1SC	0	-	-	0	-	-
c1coc(CNc2nc(N3CCCCC3)nc3ccccc23)c1	0	0	0	0	13.5	0
CC(C)(C)C(=O)NCCCc1nc2ccccc2n1CCCOc1ccc(Cl)cc1	0	0	12	0	0	0
Cn1c(=O)[nH]c(=O)c2c1nc(N1CCCCC1)n2CCSc1ncccn1	-	0	8	-	18	-24
Cc1ccsc1C(=O)C1CCCN(Cc2cccn2-c2ccc(Cl)cn2)C1 (stereo unspecified)	0	0	16.1	0	49.3	0
O=C(c1cccc(C(F)(F)F)c1)C1CCCN(Cc2cccn2-c2ncccn2)C1 (stereo unspecified)	0	0	9.23	0	24.9	0
Cc1sc(NC(=O)CN2CCC(O)(Cc3ccccc3)CC2)c(C(N)=O)c1C	0	-	-	0	-	-
N=c1n(CCN2CCCCC2)c2ccccc2n1CC(O)c1cccc(Br)c1 (stereo unspecified)	0	0	11	0	37	0
COc1cc(/C=C2\SC(=S)N(CCC(=O)Nc3ccc(Cl)cc3)C2=O)cc(OC)c1OC	0	-	-	0	-	-
Nc1ccc(S(=O)(=O)N2CCSC2C(=O)O)cc1 (stereo unspecified)	0	-	-	0	-	-
CCN(CC)S(=O)(=O)c1ccc(Cl)c(C(=O)NC)c1	0	0	0	0	-	-
SMILES	EP2 modulator	CHT block	CHT PAM	EP2 antag	CHT activ conf	HEK293 MP dye
CCCC(c1nnnn1CS(=O)(=O)c1ccc(C)cc1)N1CCN(c2ccccc2)CC1 (stereo unspecified)	0	0	7.03	0	14.4	0
CC[C@@H](Cn1nc(-c2cccs2)ccc1=O)NC(=O)CCn1nnc2ccccc21	0	-	-	0	-	-
Oc1ccc([C@H]2Oc3cc(O)cc(O)c3C[C@H]2O)cc1	0	-	-	0	-	-
COc1ccc(S(=O)(=O)N2c3ccc(F)cc3CCC2C)cc1 (stereo unspecified)	-	0	0	-	44	0
CCOc1ccc(N(CC(=O)N2CCN(c3ccc(F)cc3)CC2)S(C)(=O)=O)cc1	0	-	-	0	-	-
COc1cccc(C(=O)Nc2ccc3nc(N4CCOCC4)cc(C)c3c2)c1	0	0	6.8	0	42	-43
Cc1ccn2cc(C34CC5CC(CC(C5)C3)C4)nc2c1	0	0	8.94	0	17.5	0
CC(C)(CN1CCN(Cc2ccccc2)CC1)NS(=O)(=O)c1ccc(Cl)cc1	0	0	8.97	0	21.2	0
Cc1cc(NC(=O)CCCSc2nc(-c3ccco3)cc(C(F)(F)F)n2)n(-c2ccccc2)n1	0	0	0	0	15	0
